Experimental findings from PubChem BioAssay AID623911 (Vanderbilt High Throughput Screening Facility, 2012) are described below.

Structures are written as SMILES. The whole screen tested about 2,100 compounds, of which about 770 (37%) were called active. The list shows a part of the results. Unmarked numbers belong to inactive results.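 How the source made its calls: active means by-eye trace score of 1 for enhancers or -1 for inhibitors, so actives lie on both sides (some results past the limit were not filed as active); inactive means score 0, or 3 fluorescent, or 4 baseline rise.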

This assay deals with G protein-activated inward rectifier potassium channel 2 (Homo sapiens) + G protein-activated inward rectifier potassium channel 1 (Homo sapiens) (UniProt P48051+P48549). In words: GIRK1/2 thallium flux modulators, retest, confirmation, cell-based, HEK293 rmGlu8/hGIRK1/2, FluoZin-2 (AID 623911). The following applies: HEK293 rmGlu8/hGIRK1/2, thallium flux FluoZin-2; actives lie on both sides; glutamate co-added at its EC20 level.
Chain of G protein-activated inward rectifier potassium channel 2 (Homo sapiens) + G protein-activated inward rectifier potassium channel 1 (Homo sapiens) (P48051 whole entry, looked up): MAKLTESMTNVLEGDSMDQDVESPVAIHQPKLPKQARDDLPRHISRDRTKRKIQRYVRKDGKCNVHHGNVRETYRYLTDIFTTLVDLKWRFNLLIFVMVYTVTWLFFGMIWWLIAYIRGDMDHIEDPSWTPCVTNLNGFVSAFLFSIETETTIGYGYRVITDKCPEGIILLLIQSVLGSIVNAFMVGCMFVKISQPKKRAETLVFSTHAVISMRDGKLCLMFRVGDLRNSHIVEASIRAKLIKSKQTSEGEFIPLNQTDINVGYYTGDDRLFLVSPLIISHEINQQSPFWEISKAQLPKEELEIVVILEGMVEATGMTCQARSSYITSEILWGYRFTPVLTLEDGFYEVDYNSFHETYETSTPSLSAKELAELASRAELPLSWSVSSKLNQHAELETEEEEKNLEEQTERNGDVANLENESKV
Chain of G protein-activated inward rectifier potassium channel 2 (Homo sapiens) + G protein-activated inward rectifier potassium channel 1 (Homo sapiens) (P48549 whole entry, looked up): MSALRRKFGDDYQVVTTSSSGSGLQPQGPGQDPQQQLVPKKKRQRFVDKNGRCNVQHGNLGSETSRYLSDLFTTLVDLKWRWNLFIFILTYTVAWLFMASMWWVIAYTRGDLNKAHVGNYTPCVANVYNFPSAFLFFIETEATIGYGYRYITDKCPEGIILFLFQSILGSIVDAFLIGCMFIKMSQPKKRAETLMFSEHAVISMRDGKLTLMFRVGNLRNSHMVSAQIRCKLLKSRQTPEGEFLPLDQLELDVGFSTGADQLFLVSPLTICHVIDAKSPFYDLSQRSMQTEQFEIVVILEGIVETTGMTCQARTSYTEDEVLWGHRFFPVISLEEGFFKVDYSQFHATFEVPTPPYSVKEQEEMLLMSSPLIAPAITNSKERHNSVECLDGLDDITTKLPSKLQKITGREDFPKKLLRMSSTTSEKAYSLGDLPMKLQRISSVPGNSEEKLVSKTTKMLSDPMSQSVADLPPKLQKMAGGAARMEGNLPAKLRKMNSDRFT
With `CCCCOC(=O)c1ccc(NC(=S)NC(=O)c2c(Cl)cnn2C)cc1`, the manual score was 0.

`O=C(C1CCCN1S(=O)(=O)c1cccc2cccnc12)N1CCc2ccccc21` (stereo unspecified): the manual score is 0.

`CC(=O)c1cccc(NC(=S)NC(=O)c2cccc(Cl)c2)c1`: the manual score is 1 (active).

For the molecule `CCOC(=O)c1c(-c2ccc(C)o2)csc1NC(=S)NC(=O)c1cccs1`, the manual score is 0.

For the molecule `COc1ccc(C2=Nn3c(nnc3C3CCCCC3)SC2)cc1OC`, the manual score was 0.

On to `COc1ccccc1NC(=S)NCCc1ccc(Cl)cc1`, for which the manual score is 0.

As for `Fc1ccc(/C=N/NC(=S)Nc2ccc(Cl)cc2)cc1F`, the manual score is 0.

Consider `Cc1cc2c(cc1C)C(=O)NC(C)(C)C2`, for which the manual score is 0.

Take `C=CCN(CC=C)C(=S)NC(=O)/C=C/c1ccc(C)cc1`: the manual score is 1 (active).

As to `O=C(CN1CCCCC1)Nc1cccc(Oc2ccccc2)c1`, the manual score was 0.

On to `COC(=O)c1ccc2c(=O)n(C3CCCCC3)c(SCC#N)nc2c1`, for which the manual score is 0.

As for `CCOC(=O)C1CCCN(c2nc(C)nc3c2oc2ccccc23)C1` (stereo unspecified), the manual score was -1 (active).

On to `CCCCN(CCCC)C(=S)N/N=C/c1c(C)[nH]n(-c2ccccc2)c1=O`, for which the manual score is 1 (active).

As to `CC(Nc1nc(N2CCCCC2)nc2ccccc12)c1ccccc1` (stereo unspecified), the manual score was -1 (active).

Turning to `CCSc1nnc(NC(=O)CC)s1`, the manual score was 0.

Regarding `CCCCCCCCc1nc(=S)[nH][nH]1`, the manual score is 0.5.

With `CCCn1c(=N)n(CCOc2ccc(OC)cc2)c2ccccc21`, the manual score is -1 (active).

On to `Cc1cccc(S(=O)(=O)NC(Cc2c[nH]c3ccccc23)C(=O)O)c1` (stereo unspecified), for which the manual score was 0.

As for `CC12CCC(C(=O)N(CSC(=S)N/N=C\c3ccccc3O)C1=O)C2(C)C` (stereo unspecified), the manual score is 1 (active).

As to `CCCOc1ccc(/C=N/NC(=O)C(=O)Nc2ccccn2)cc1`, the manual score was 0.

With `COc1cc(OC)cc(-c2nnc(Nc3nc4c(F)cccc4s3)o2)c1`, the manual score was 0.

Turning to `Cc1c(C)[n+](=O)c2c(n1[O-])CCC2`, the manual score is 0.

On to `O=c1c(O)c(-c2cccs2)oc2ccccc12`, for which the manual score is 3.

With `CCOc1ccc(C(=O)CN2CCN(S(=O)(=O)c3ccc(Br)cc3)CC2)cc1`, the manual score is 0.

Take `CCCn1c(=N)n(CC(O)COc2cccc(C)c2)c2ccccc21` (stereo unspecified): the manual score is -1 (active).

For `Cc1cccc(NC(=S)NC(=O)c2cccs2)n1`, the manual score was 1 (active).

Consider `Oc1cccc(NC(=S)Nc2ccc(SC(F)F)cc2)c1`, for which the manual score was 1 (active).

As for `CC1(C)Cc2ccccc2-c2nnc(SCC(=O)Nc3nc4ccccc4s3)n21`, the manual score is 0.

As for `CC1CC(=S)Nc2ccccc2N1Cc1ccccc1` (stereo unspecified), the manual score is 0.

Turning to `COc1ccc(NC(=O)C(=O)NNC(=O)c2cccs2)cc1`, the manual score was 1 (active).

Take `CCOc1ccc(NC(=O)Nc2cccs2)cc1`: the manual score is 1 (active).

For the molecule `COC(=O)c1ccccc1NC(=S)NC(NC(=O)c1ccccc1[N+](=O)[O-])C(Cl)(Cl)Cl` (stereo unspecified), the manual score was 0.

For `CCCCN(C)C1=Nc2cccc3cccc1c23`, the manual score was -1 (active).

For `CC1(C)Cc2c(sc3[nH]c(=S)n(Cc4ccccc4)c(=O)c23)CO1`, the manual score is 1 (active).

On to `CCCSc1nnc(Nc2ccccc2C)s1`, for which the manual score was 1 (active).

As to `CC(C)CCOP(=O)(c1ccc(N(C)C)cc1)C(O)c1ccccn1` (stereo unspecified), the manual score was 0.

Take `O=C1OC2(CCCCC2)OC(=O)C1=CNc1nc2ccccc2s1`: the manual score was 1 (active).

With `COc1ccccc1/C=C/C(=O)NC(=S)N(C)C1CCCCC1`, the manual score is 1 (active).

For the molecule `CCOC(=O)c1cccc(NC(=O)CSc2nnc(-c3cccnc3)n2C)c1`, the manual score was 0.

With `CC(c1ccccc1)n1c(SCC(=O)N2CC(=O)Nc3ccccc32)nc2ccccc2c1=O` (stereo unspecified), the manual score was 0.

As for `C/C(=N\O)C(C)NC(=O)c1ccccc1` (stereo unspecified), the manual score is -0.5.

Consider `CCOc1ccc(-c2nnc(NC(=O)c3ccc(OCC(C)C)c(OC)c3)o2)cc1`, for which the manual score is 1 (active).

For `CCCC(=O)NC(c1cccs1)c1cc([N+](=O)[O-])c2cccnc2c1O` (stereo unspecified), the manual score was 0.

In the case of `CNC(=S)N1CCN(c2ccc(OC)cc2)CC1`, the manual score was 0.

Consider `CCc1nc(N2CCOCC2)c(C#N)c2c1CCCC2`, for which the manual score is 0.

For the molecule `CN=C1SC(C(=O)O)CC(=O)N1C` (stereo unspecified), the manual score is 0.

On to `O=C(Nc1cc(Cl)ccc1Oc1ccccc1)c1ccccc1F`, for which the manual score is 0.

For the molecule `Cc1ccc(-c2c(C)sc(NC(=O)C3C4CCC(O4)C3C(=O)O)c2C(=O)OC(C)C)cc1` (stereo unspecified), the manual score was 0.

`Cn1c(-c2ccc(-c3ccccc3)cc2)c[nH]c1=S`: the manual score was 0.

With `FC(F)(F)c1cnc(NNC(=S)Nc2ccccc2Cl)c(Cl)c1`, the manual score was 1 (active).

With `COc1ccc2c(c1)Sc1ccccc1N2CCN(C)C`, the manual score is -1 (active).

In the case of `O=C(NNS(=O)(=O)c1ccccc1F)c1cccc(S(=O)(=O)N2CCOCC2)c1`, the manual score was 0.

As to `O=C(Nc1nnc(-c2cccs2)o1)c1cccc(C(F)(F)F)c1`, the manual score is 1 (active).

Consider `CCCCNC(=S)N=Nc1c(O)n(Cc2ccccc2)c2ccccc12`, for which the manual score is 0.

With `C=C(C)C1CC=C(C)/C(=N/NC(=O)c2ccc(NC(=O)CCC)cc2)C1` (stereo unspecified), the manual score is 0.

Consider `O=C(NC(=S)Nc1ccc2oc(-c3cccnc3)nc2c1)c1cccc(Cl)c1`, for which the manual score is 0.

Take `CC1Oc2ccccc2C=C1/C=N/NC(=O)c1ccccc1` (stereo unspecified): the manual score is 0.

Regarding `Cc1ccc2nsnc2c1NC(=S)NC(=O)c1ccco1`, the manual score is 1 (active).

For `CCCCOC(=S)NC(=O)c1sc2ccccc2c1Cl`, the manual score was 1 (active).

With `CN(C1CCCCC1)S(=O)(=O)c1ccc(NC(=S)NC(=O)c2cccs2)cc1`, the manual score is 0.

Turning to `COC(=O)CSc1nnc(SCc2ccc(OC)cc2)s1`, the manual score was 0.

As for `Cc1ccc(N(C(=O)CCC(=O)Nc2cc(C)on2)C(C(=O)NC2CCCC2)c2cccs2)cc1` (stereo unspecified), the manual score was -1 (active).

On to `CCOC(=O)c1cc2n(c1N)-c1ccccc1C2=O`, for which the manual score is 3.

For the molecule `CCOC(=O)c1sc(NC(=S)NC(=O)c2ccco2)nc1C`, the manual score is 1 (active).

In the case of `S=C(Nc1ccccc1)Nc1cc(Cl)ccc1Oc1ccccc1`, the manual score was 0.

`S=c1[nH]nc(CSc2nc3ccccc3s2)n1C1CCCCC1`: the manual score is 0.
